High-throughput results: PubChem, The Scripps Research Institute Molecular Screening Center
PP1 counter: blocks human PP1-alpha phosphatase, a PP5 counter-screen | P62136 | purified PP1alpha, OMFP fluorescence | inhibition, % at 6.7 µM | hit rate 0.9% among 320,000;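 active means inhibition above the mean inhibition of all tested compounds plus 3 SD, computed separately for each screening campaign, cut at about 15% in these data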
PAFAH1B2 FP inh: blocks human PAF acetylhydrolase 1b catalytic subunit 2 | P68402 | recombinant PAFAH1B2, FP-rhodamine activity probe, fluorescence polarization | inhibition, % at 3.39 µM | hit rate 1.2% among 340,000 | AID 492953;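 active means inhibition above the mean of all tested compounds plus 3 SD, cut at about 24% in these data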;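 further: 0% = enzyme with DMSO and 100% = wells lacking PAFAH1B2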
pPAFAH FP inh: pPAFAH (human) enzyme inhibition; inhibition, % at 3.39 µM; hit rate 1.5% among 330,000; recombinant pPAFAH, FP-rhodamine probe fluorescence polarization;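 active means inhibition above the mean inhibition across the screen plus 3 SD, cut at about 25% in these data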;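 further: inhibitors block binding of the rhodamine activity-based probe so polarization drops; 0% = enzyme with DMSO and 100% = wells lacking pPAFAH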
Target sequence (Q13093 whole entry, looked up): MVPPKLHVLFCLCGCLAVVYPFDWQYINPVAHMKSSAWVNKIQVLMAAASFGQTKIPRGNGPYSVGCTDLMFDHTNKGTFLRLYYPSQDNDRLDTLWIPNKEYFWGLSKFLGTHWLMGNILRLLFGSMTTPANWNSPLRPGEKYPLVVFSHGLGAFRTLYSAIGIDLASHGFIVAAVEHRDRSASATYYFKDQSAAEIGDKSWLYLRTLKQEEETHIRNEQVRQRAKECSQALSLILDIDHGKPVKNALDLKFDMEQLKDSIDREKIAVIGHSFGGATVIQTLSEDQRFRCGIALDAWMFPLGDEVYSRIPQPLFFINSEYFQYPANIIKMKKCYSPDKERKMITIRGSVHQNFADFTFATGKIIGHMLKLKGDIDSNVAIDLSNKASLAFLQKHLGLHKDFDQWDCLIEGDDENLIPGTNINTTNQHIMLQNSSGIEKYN
PP5 primary: PP5 (human) phosphatase inhibition | hit rate 0.18% among 320,000 | purified PP5c, OMFP substrate fluorescence | inhibition, % at 6.7 µM | P53041;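 active means inhibition above the campaign's mean inhibition across all tested compounds plus 3 SD, cut at about 9.5% in these data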;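 further: 0% = DMSO only and 100% = 100 µM cantharidin control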
PAFAH2 inh: PAFAH2 (human) inhibition; AID 492956; hit rate 0.99% among 340,000; Q99487; inhibition, % at 3.39 µM; recombinant PAFAH2, FP-rhodamine activity probe, fluorescence polarization;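 active means inhibition above the mean over all tested compounds plus 3 SD, cut at about 30% in these data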;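 further: inhibitors block probe labeling of enzyme so polarization drops; 0% = enzyme with DMSO and 100% = wells lacking PAFAH2 protein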
PAFAH1B3 FP inh: inhibitors of human PAFAH1B3; recombinant PAFAH1B3, FP-rhodamine probe, fluorescence polarization; inhibition, % at 3.39 µM; hit rate 0.28% among 340,000; AID 492972;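 active means inhibition above the screen-wide average of all tested compounds plus 3 SD, cut at about 25% in these data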;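 further: 0% = enzyme with DMSO only and 100% = wells lacking PAFAH1B3 protein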
Starred values were filed as active, the others as inactive; x = not tested or not shown. This is a sample that favours compounds with a hit; in the whole collection about 3.4% have one here.

SMILES	PP1 counter	PAFAH1B2 FP inh	pPAFAH FP inh	PP5 primary	PAFAH2 inh	PAFAH1B3 FP inh
COc1cccc(N2CCN(CC(=O)Nc3ccc(SC(F)F)cc3)CC2)c1	-1	4	9	4	2	12
O=C(N/N=C/c1ccncc1)c1cc2ccccc2cc1O	x	4	x	x	5	4
Cc1ccc2[nH]c(O)c(N=NC(=O)c3ccc(NS(=O)(=O)c4cccs4)cc3)c2c1	6	26*	26*	1	0	10
O=C(Nc1ccccc1Cl)Oc1ccc(-c2ccccc2)cc1	-3	60*	6	0	-1	7
Cn1c(C(=O)NCc2cccs2)cc2c(=O)n(C)c3ccccc3c21	4	3	-5	0	5	9
O=C(Nc1ccc(Cl)cc1)Nc1ccc(N2CCCC2)c(S(=O)(=O)Nc2ccccc2Cl)c1	17*	8	19	3	-23	-16
Oc1cccc2ccc(/C=C/c3ccccc3Br)nc12	16*	2	-4	3	3	0
C[C@H](CO)N1C[C@H](C)[C@@H](CN(C)S(C)(=O)=O)Oc2c(NC(=O)C3CC3)cccc2C1=O	x	2	-3	x	0	10
O=C(c1cccc(S(=O)(=O)N2CCc3ccccc32)c1)N1CCN(c2ccccc2)CC1	x	7	x	x	4	-3
CCCCn1c(N)c(N(CC(C)C)C(=O)c2ccc(S(=O)(=O)N3CCC(C)CC3)cc2)c(=O)[nH]c1=O	7	1	32*	1	-1	2
O=C1C2CCCCN2C(=O)N1CCCCN1CCN(c2cccc(Br)c2)CC1 (configuration not stated)	-1	-1	28*	2	-2	7
CCN(C(=O)CSc1cc(-c2ccccc2)c2ccc(OC)cc2n1)C1CCS(=O)(=O)C1 (configuration not stated)	6	3	26*	4	-4	10
O=C(CN1CCCCC1)N1N=C(c2cccs2)CC1c1cccs1 (configuration not stated)	-2	-3	3	4	-3	-1
Cn1c(O)c(C2=c3ccccc3=NC2=O)[nH]c1=S	6	-3	-1	4	4	-8
CC1=C(C#N)C(=O)NC(=O)/C1=C/c1ccc(-c2ccc(S(N)(=O)=O)cc2)o1	-3	0	15	1	9	24
CCCCn1c(N)c(N(Cc2ccccc2)C(=O)COc2ccccc2F)c(=O)[nH]c1=O	x	-1	x	x	0	4
CCOC(=O)c1cc(-c2ccc(OC)cc2)nn1-c1ccccc1C(=O)O	17*	-1	0	-1	3	4
CN(C(=O)COC(=O)C1CCN(S(=O)(=O)c2ccc3c(c2)OCCO3)CC1)c1ccccc1	-4	-3	5	-4	3	11
COc1ccc(CC(=O)O/N=C(\N)Cc2ccc(OC)cc2)cc1	1	0	7	-1	-3	0
CC(C)(C)C(=O)N(Cc1ccc(Cl)cc1)c1cnccn1	-1	0	5	-1	7	-1
Cc1ccccc1NC(=O)COC(=O)C1=COCCO1	1	3	0	2	21	7
CN(c1ccc(Cl)cc1)S(=O)(=O)c1nnc(NC(=O)C(C)(C)C)s1	x	28*	x	x	-2	9
Cc1cc(C)cc(C(=O)N2CCC3(CC2)NCCc2[nH]cnc23)c1	3	8	-1	-3	0	10
Cc1ccc(S(=O)(=O)N2CCOCC2)cc1NC(=O)COc1ccccc1Cc1ccccc1	x	2	26*	x	0	1
CC1CCN(C(=O)COC(=O)c2cc3ccccc3oc2=O)CC1	x	1	-3	x	13	7
SMILES	PP1 counter	PAFAH1B2 FP inh	pPAFAH FP inh	PP5 primary	PAFAH2 inh	PAFAH1B3 FP inh
Cc1ccc([C@H]2C(C(=O)O)=C[C@@H](C(C)(C)C)N2S(=O)(=O)c2ccc(C)cc2)cc1	x	24*	2	x	5	1
O=C(O)CCc1ccc(NCc2cccc(Oc3ccccc3)c2)cc1	-2	24*	13	1	0	14
Cn1cc(C(=O)c2cccc(Cl)c2Cl)cc1C(=O)O	0	1	4	2	4	2
Cc1cc(C(=O)OCC(=O)Nc2cc(S(=O)(=O)N(C)C)ccc2C)c(C)o1	3	x	5	0	x	x
O=c1[nH][nH]c2c(N=Cc3ccccc3O)ccc(F)c12	x	40*	x	x	62*	61*
COC(=O)[C@@H](NCc1ccc(B(O)O)cc1)C(C)C	x	2	x	x	-1	5
CCN(CC)c1ccc(-c2sc(Nc3ccccc3)n[n+]2-c2ccc(F)cc2)cc1	17*	-6	4	4	0	0
COc1ccc(/C=C/C(=O)NC(=S)NNC(=O)c2ccco2)cc1	8	2	9	2	0	15
O=C1OC[C@H]2CCCN2C(=O)[C@@H](CC(=O)N(CCO)Cc2ccccc2)C/C=C\C[C@@H]1Cc1ccc(F)cc1	x	31*	6	x	-7	3
CC(C)(C)c1ccc(C(=O)NC(=O)COC(=O)c2ccc(Br)o2)cc1	x	2	3	x	3	-6
O=C(COC(=O)C12CC3CC(CC(Cl)(C3)C1)C2)N1CCCCC1	x	29*	-8	x	2	13
C#CCOCCOCCOCCNc1nc(N2CCN(C(=O)CCCCCCCCCCNC(=O)[C@H](CCCCN)n3cc(CCCC(=O)O)nn3)CC2)nc(N2CCN(C(=O)CCCCCCCCCCNC(=O)[C@H](CCCCN)n3cc(CCCC(=O)O)nn3)CC2)n1	1	0	8	-2	-3	-6
O=C(N/N=C/c1cc([N+](=O)[O-])ccc1O)Nc1ccccc1	3	32*	13	-2	3	3
O=C(NC(Cc1ccccc1)C(=O)O)OCC1c2ccccc2-c2ccccc21 (configuration not stated)	7	27*	7	0	3	10
O=C(NC1CCCCC1)C(c1ccco1)N(C(=O)c1csnn1)c1cccc(Cl)c1 (configuration not stated)	4	0	-6	-5	13	7
Cc1nnc(SCc2ccc(Cl)cc2Cl)[nH]c1=O	-3	27*	21	-1	12	6
Cn1nccc1C(=O)Nc1ccn(C23CC4CC(CC(C4)C2)C3)n1	2	24*	4	3	-2	1
CSc1nc(N(CCO)CCO)c2sc3nc(-c4ccco4)c4c(c3c2n1)CCC4	x	6	x	x	31*	15
CC(=O)Oc1c(I)cc(I)cc1C(=O)Nc1ccc(Cl)cc1	10	25*	25*	5	3	10
